IL-1B inflam inh – blocks inflammasome-driven IL-1 beta release | 4.7% of 360,000 active | THP-1 LPS/ATP IL-1B secretion, AlphaLISA, 16 h; active compounds read low | activity change, % at 57.5 µM | AID 743279; in the data active = activity change below about -50%; inconclusive = mostly about -30% to -49%
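Secreted IL-1B measured by AlphaLISA bead assay after 16 h compound exposure of THP-1 cells; compounds (final up to 57.5 uM) added 1 h before LPS (250 ng/mL) and ATP (1.25 mM) stimulation; lower signal means less secretion.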
HT1080NT lethal – kills 2HG-producing HT-1080-NT fibrosarcoma cells. 1.6% of 360,000 active. HT-1080-NT fibrosarcoma viability, CellTiter-Glo ATP luminescence, 48 h. Potency, µM (titrated, usually from 46.1 µM), for inactives: top-dose activity, negative = less viability, usual class: cytotoxic. AID 686970;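 note: NT is the 2HG producing partner of a matched IDH1 knockdown line; potency is the fitted concentration of half-maximal effect; 0% = DMSO-treated cells and -100% = media-only wells without cells; nearly all actives have a fitted effect of over 55% in size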
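Luminescent CellTiter-Glo readout after 48 hours of compound exposure at 37 degrees C defined viability of HT-1080-NT cells. Activity was normalized to DMSO wells and cell-free media wells; concentration-response curves were fitted and assigned curve classes.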
DT40 TDP1 CPT – growth inhibition of DT40 Tdp1-/-;hTDP1 cells with camptothecin (screen for TDP1 inhibitors). chicken DT40 Tdp1-/-;hTDP1 cells + 20 nM CPT, ATP luminescence, 48 h. Potency, µM (doses to about 46.2 µM), inactives show at the top dose activity change, negative = growth inhibition, actives largely listed as inhibitors. 12% of 420,000 active. AID 686979; note: potency is the fitted concentration of half-maximal effect; nearly all actives have a fitted effect of over 55% in size
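Chicken DT40 Tdp1-/- cells stably complemented with human TDP1 were seeded at 400 cells/well in medium containing 20 nM camptothecin, exposed to pin-transferred compounds, and grown at 37 °C for at least 48 hr. Viability was read as ATP luminescence.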
TDP1 cell noCPT – qHTS for Inhibitors of human tyrosyl-DNA phosphodiesterase 1 (TDP1): qHTS in cells in absence of CPT; DT40 Tdp1-/- hTDP1 cells, no CPT, ATP luminescence, 48 h; Potency, µM (titrated, usually from 46.2 µM), inactives show top-dose activity change, negative = growth inhibition, hits mostly inhibitors; 15% of 420,000 active; note: potency is the fitted concentration of half-maximal effect; nearly all actives have a fitted effect of over 55% in size
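DT40 Tdp1-/-;hTDP1 cells, no CPT (DMSO vehicle only), 400 cells/well; compounds pin-transferred; ≥48 hr, 37 °C; CellTiter-Glo 30 min RT dark, luminescence read.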
ELG1 repair inh – blocks ELG1-dependent DNA repair in HEK293T cells. 2.3% of 330,000 active. Potency, µM (doses to about 46.1 µM), for inactives: at the highest dose activity change, negative = inhibition, most hits filed as inhibitors. HEK293T ELG1-luciferase reporter, luminescence, 16 h; DNA damage induced by 5-fluorouridine; note: potency is the fitted concentration of half-maximal effect; nearly all actives have a fitted effect of over 55% in size
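Quantitative HTS, concentration-response format. 2,000 cells/well co-treated with 5-fluorouridine and compound, 16 hr in 5% CO2 at 37 °C; ONE-Glo luminescence read after 30 min.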
HT1080 IDH1KD tx – toxicity to HT-1080 IDH1 knockdown cells (counter line) | HT-1080 IDH1 knockdown viability, ATP luminescence, 48 h | Potency, µM (top dose mostly 46.1 µM), for the others: at the top dose activity, negative = toxicity, actives largely listed as cytotoxic | 2% of 360,000 active | AID 686971;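 note: potency is the fitted concentration of half-maximal effect; 0% = DMSO wells and -100% = cell-free medium wells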
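Knockdown cells (IDH1KD HT-1080) received compounds 2 h after plating at 750 cells/well and were kept 48 h at 37 °C in 5% FBS RPMI. A CellTiter-Glo luminescence read gave % activity for curve fitting.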
Starred values were filed as active, the others as inactive; i = inactive; ? = inconclusive; · = no result given. A selection: hits, their analogues and other compounds. The true share with any hit is near 19%. Unless noted, calls come from the whole dose curve; as a rule, active = well fitted curve in the direction sought with a large enough effect; inconclusive = small, poorly fitted or top-dose-only effect, or another doubt; inactive = no such curve, though single readings can be large; an effect the other way counts as inactive or inconclusive. Unless noted, % is set by controls: 0 for no effect and ±100 for the full control effect.

SMILES	IL-1B inflam inh	HT1080NT lethal	DT40 TDP1 CPT	TDP1 cell noCPT	ELG1 repair inh	HT1080 IDH1KD tx
CCOC(=O)C1=C(CS(=O)(=O)c2ccc(F)c(C)c2)NC(=O)NC1c1ccccc1OC (stereo unspecified)	·	·	29µM*	?	·	·
CCOC(=O)C1(CCc2ccccc2)CCN(C(=O)c2cnc(C)cn2)CC1	2	0%	?	?	?	6%
CCCCCn1c(CCCNC(=O)c2ccccc2)nc2ccccc21	·	·	23µM*	21µM*	·	·
COC(=O)c1ccc(-c2ncc[nH]2)cc1	-12	-6%	-10%	-9%	?	-8%
Cc1[nH]n2c(=O)c3c(nc2c1-c1cccc2ccccc12)CCC3	-6	?	?	?	-6%	-30%
C[C@H]1CN=C(N(C)C)N1CCCC1CCCC1	?	-2%	16µM*	12µM*	-3%	-1%
O=C(Nc1ccc(NC(=O)c2cccs2)c(Cl)c1)c1cccs1	·	-14%	?	?	?	-3%
Cc1nc2c(=O)n(C)c(=O)n(C)c2nc1Cl	-99*	9.2µM*	0.58µM*	1.2µM*	?	5.8µM*
COc1cc(Cl)c(C)cc1NC(=O)CNC(C)c1ccccc1OC (stereo unspecified)	-24	?	?	?	?	?
Cc1cc(OCCCn2cnc3ccccc3c2=O)ccc1[N+](=O)[O-]	-1	0%	?	?	-2%	4%
O=C1C=C(c2ccccc2)C[C@@H](c2ccc(Cl)cc2)C1	-24	10%	?	?	-10%	-4%
CCCSc1ccc([C@@H]2[C@@H]3C(=O)N(CC)C(=O)[C@@H]3[C@]3(C(=O)OC)CCCCN23)cc1OC	0	29%	16µM*	23µM*	10%	8%
CNC(=O)c1c(NC(=O)c2ccc(S(=O)(=O)N3CCCc4ccccc43)cc2)sc2c1CCN(C)C2	61	-6%	23µM*	13µM*	?	-3%
O=C1CCCCC1(CCc1ccncc1)CCc1ccncc1	-16	-3%	18µM*	12µM*	·	-4%
CCN1C(=O)C(CC(=O)Nc2ccc(OC)cc2)N(CCCN2CCN(c3ccc(F)cc3)CC2)C1=S (stereo unspecified)	-13	?	23µM*	13µM*	?	18µM*
CCOC(=O)[C@]12CCCC=C1N(Cc1ccc3c(c1)OCO3)C(=O)[C@H](CC(=O)N1CCCCC1)C2	-2	3%	13µM*	15µM*	·	5%
Cc1cc(=O)oc2c(C)c(OCC(=O)NC3CC(C)(C)NC(C)(C)C3)ccc12	-23	-3%	39%	-2%	?	4%
COc1ccc(-c2coc3cc(O[C@@H]4O[C@H](CO)[C@@H](O)[C@H](O)[C@H]4O)ccc3c2=O)cc1	12	3%	-3%	-17%	?	16%
COc1ccc(N(C(=O)c2snc(C(N)=O)c2N)C(C(=O)NC2CCCC2)c2cccs2)cc1OC (stereo unspecified)	-13	17%	15%	1%	0%	21%
c1ccc2c(c1)-c1nc3ccccc3cc1C2N1CCCCC1 (stereo unspecified)	27	0%	16µM*	16µM*	·	2%
COc1ccc(OC)c2c1C(=O)c1ccccc1C2=O	-16	-8%	-9%	-29%	1%	-15%
COc1ccc(Nc2ncnc3scc(-c4ccc(OC)cc4)c23)cc1	0	?	2.9µM*	4.6µM*	12µM*	?
COc1cc(OC)cc(OC(=O)C2CCN(C(=O)c3ccc(F)cc3)CC2)c1	16	-8%	-14%	-25%	10%	-9%
CC1CCCCN1C(=O)c1cc2ccccc2cc1O (stereo unspecified)	-27	-3%	-28%	?	-8%	-7%
CCOC(=O)c1sc(NC(=O)c2nc3nc(C)cc(C(F)F)n3n2)c(C(=O)OC(C)C)c1C	·	·	0%	-1%	·	·
SMILES	IL-1B inflam inh	HT1080NT lethal	DT40 TDP1 CPT	TDP1 cell noCPT	ELG1 repair inh	HT1080 IDH1KD tx
Cc1[nH][nH]c(=O)c1N=Nc1ccc(Br)c(Cl)c1	35	11%	?	23µM*	·	7%
CCOc1ccc(OCCC(=O)OCC(=O)NCc2ccccc2)cc1	2	-5%	3%	6%	2%	-2%
CCCCc1ccc(NC(=S)NCc2ccc(OC)cc2)cc1	-9	-14%	?	18µM*	1%	?
O=C(CSc1nccn1Cc1ccco1)Nc1ccccc1	0	-22%	?	?	?	-6%
COc1ccc(-c2n[nH]c(=S)n2-c2cc(OC)ccc2OC)cc1	-2	-17%	-29%	-24%	?	-12%
CCOc1ccc(CCNC(=O)COC(=O)c2cc(OC)c(OC)cc2[N+](=O)[O-])cc1OCC	-9	-2%	?	?	-23%	-10%
COc1ccc(C(=O)CSc2nc(C)cc(C)c2C(=O)Nc2ccccc2C)cc1	·	·	?	15µM*	·	·
COc1ccccc1CNCc1ccc(C)cc1	-8	8%	?	0%	-5%	9%
COc1ccc(-c2nnc3c4ccccc4c(-c4ccccc4)nn23)cc1	·	·	11%	0%	·	·
CC(C)(C)OC(=O)C[C@@H]1C/C=C\C[C@@H](CC(=O)N(CCO)Cc2ccccc2)C(=O)NCCOC1=O	14	2%	-21%	-21%	13%	-5%
CCOc1ccc(NC(=O)Cn2nnc(-c3nc(-c4ccncc4)no3)c2N)cc1	·	·	2%	-11%	·	·
CN1CCN(c2nc(C(N)=O)cc(-c3ccccc3)n2)CC1	-57*	4%	-5%	-23%	-27%	0%
Cc1ccccc1NC(=O)c1cnn(-c2ccccc2)c1C	?	?	0%	-10%	?	14%
COc1ccccc1/C=C/C=N/NC(=O)c1ccccn1	-9	?	2%	-8%	?	29%

Source: PubChem BioAssay
